In PubChem BioAssay AID651820 (National Center for Advancing Translational Sciences (NCATS), 2012):
About 12,000 (3.5%) of roughly 340,000 compounds were called active. Roughly 18% stayed inconclusive and do not appear here. Calls come from the whole dose curve; as a rule, active = well fitted inhibition curve with a large enough effect; inconclusive = small, poorly fitted or top-dose-only effect, or another doubt; inactive = no such curve, though single readings can be large or run the other way. The entries come from a sample that favours actives as a whole.

Experiment: qHTS Assay for Inhibitors of Hepatitis C Virus (HCV)
Settings: Huh7.5.1 HCVcc-Cre infection, luciferase reporter, 44 h; series mostly up to 41.8 µM; activity change, negative = inhibition: at the top concentration
Method in brief: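 Luciferase read-out (15 sec integration) after a 15 min room-temperature substrate step quantifies HCVcc-Cre infection. Cells, 1,000 per well, had compound added 4 h post-plating, then virus at ~0.5 moi, and were cultured 44 h.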
% is set by controls: 0 for no effect and ±100 for the full control effect; potency is the fitted concentration of half-maximal effect.

| Compound | activity change, negative = inhibition | Potency |
| --- | --- | --- |
| Cc1c(-c2ccccc2)nc(N)c(C#N)c1-c1cccs1 | 17.7% (inactive) | – |
| O=C1/C(=C\c2ccsc2)NC(=S)N1c1ccccc1 | – | 11.2 µM (active) |
| CCN(C(=O)COC(=O)c1c(C)nn(-c2ccccc2)c1Cl)c1c(N)n(Cc2ccccc2)c(=O)[nH]c1=O | -29.1% (inactive) | – |
| C=CC[C@@H](CC(=O)N[C@@H](CO)Cc1ccccc1)C(=O)NCCOC(=O)[C@@H](CC=C)CC(=O)OC(C)(C)C | 21.7% (inactive) | – |
| CCOc1ccc(NC(=O)Nc2cc(C)on2)cc1 | 0.646% (inactive) | – |
| Nc1ccccc1SCc1cc([N+](=O)[O-])cc2c1OCOC2 | -22.1% (inactive) | – |
| O=C(COC(=O)c1cccc(Cl)c1)NC(=O)NCc1ccccc1 | – | inactive |
| CCN1C(=O)[C@@H]2[C@@H](c3ccc(-c4ccc(OC)cc4)c(OC)c3)N3CCC[C@@]3(C(=O)OC)[C@@H]2C1=O | -15.4% (inactive) | – |
| CC(=O)Cn1cnc2c(cnn2-c2ccccc2)c1=O | -0.203% (inactive) | – |
| CCC(CO)Oc1cc(NC(=O)c2cccc(F)c2)c2ncn(C(C)C)c2c1 (centres undefined) | – | 0.562 µM (active) |
| Cc1noc(C)c1C(=O)N1CCOCC1 | -3.5% (inactive) | – |
| O=S(=O)(NCCCc1ccccc1)c1ccc(Br)cc1 | 16.7% (inactive) | – |
| Cc1cccc(C)c1OCC(O)CN1CCCCC1 (centres undefined) | -1.28% (inactive) | – |
| CCC1CCCCN1CCCNC(=O)Cn1nc(-c2ccccc2)ccc1=O (centres undefined) | 5.92% (inactive) | – |
| O=C(CSc1nc2ccc(Nc3nc(N4CCOCC4)nc(N4CCOCC4)n3)cc2s1)NCc1ccco1 | – | 5.01 µM (active) |
| OCC1(CO)CC2(C1)CC(CO)(CO)C2 | 3.43% (inactive) | – |
| COc1cc2c(-c3ccc4c(c3)OCO4)c(-c3ccsc3)oc(=O)c2cc1OC | -6.43% [at 8.37 µM] (inactive) | – |
| CCN(CC)CCNC(=O)c1ccc(NS(=O)(=O)c2ccc3c(c2)OCCO3)cc1 | 9.4% (inactive) | – |
| Cc1cccc(NC(=O)c2cccc(S(=O)(=O)N3CCCC3)c2)n1 | 7.31% (inactive) | – |
| OCCCNc1nccc(-c2cc(Nc3cccc(Cl)c3)ncn2)n1 | – | 2.82 µM (active) |
| Cn1c(SCC(=O)Nc2ccc(N3CCOCC3)cc2)nnc1C(F)(F)F | -2.32% (inactive) | – |
| CCOC(=O)/C(=N\Nc1ccccc1[N+](=O)[O-])c1csc(Nc2ccccc2)n1 | – | 5.01 µM (active) |
| O=C(NCCN1CCOCC1)c1cccc(S(=O)(=O)Nc2ccc(F)cc2)c1 | 3.15% (inactive) | – |
| O=C1CCCC2=C1C(c1ccccc1)n1c(s/c(=C/c3cccc(F)c3)c1=O)=N2 (centres undefined) | -3.9% (inactive) | – |
| Nc1c(-c2ccccc2)nnn1Cc1ccccc1 | 0.76% (inactive) | – |

| Compound | activity change, negative = inhibition | Potency |
| --- | --- | --- |
| CCC(C)(C)n1nnnc1C(c1cccs1)N1CCN(c2nc3ccccc3s2)CC1 (centres undefined) | – | 10 µM (active) |
| CCOC(=O)C1=C(c2ccccc2)NC(=O)NC1c1cc(OC)c(OC)cc1OC (centres undefined) | 20.3% (inactive) | – |
| C=C(C)Cn1c(SCC(=O)NCc2ccco2)nc2sc3c(c2c1=O)CCC3 | – | 8.91 µM (active) |
| COc1ccc(S(=O)(=O)N(C)C[C@@H]2Oc3ccc(NS(=O)(=O)c4cn(C)cn4)cc3C(=O)N([C@@H](C)CO)C[C@@H]2C)cc1 | 10.5% (inactive) | – |
| O=C(NC(=O)c1ccccc1)NC(=O)c1ccccc1 | 10.5% (inactive) | – |
| O=C(CSc1ccccn1)N1CCN(S(=O)(=O)c2ccc(Cl)cc2)CC1 | 2.37% (inactive) | – |
| CCCCC(=O)Nc1nc(C)c(-c2csc(Nc3ccc(Cl)cc3)n2)s1 | – | 8.91 µM (active) |
| CC[C@@H]1Cc2cc(O)ccc2C2=C1c1ccc(O)cc1C[C@H]2CC | – | 3.16 µM (active) |
| CCCOc1ccc(C(=O)C(CCC(CNCC)C(=O)c2ccc(OCCC)cc2)CNCC)cc1 (centres undefined) | – | 5.01 µM (active) |
| Cc1ccc(S(=O)(=O)c2ccc(Oc3ccccc3)cc2)cc1 | -27.1% (inactive) | – |
| O=C(c1ccc2c(c1)N(Cc1ccc(F)cc1)C(=O)c1ccccc1S2(=O)=O)N1CCN(c2ccccn2)CC1 | – | 25.1 µM (active) |
| CCOC(=O)C(=Cc1ccccc1OC)C(=O)OCC | – | 25.1 µM (active) |
| CCCCn1c(N)c(N(CC(C)C)C(=O)C2CSC3(C)CCC(=O)N23)c(=O)[nH]c1=O (centres undefined) | 0.302% (inactive) | – |
| COc1cc(C(=O)CCc2ccc3c(c2)OCO3)cc(OC)c1OC | – | 14.1 µM (active) |
| Cc1ccc(OCCC(=O)Nc2ccc(S(=O)(=O)Nc3nccs3)cc2)cc1 | – | inactive |
| Cc1csc(NC(=O)Nc2ccccc2[N+](=O)[O-])n1 | -16.5% (inactive) | – |
| Cc1nc2ccc(NC(=O)C3CCCCC3)cc2s1 | 15.5% (inactive) | – |
| Cc1ccc(NC(=O)c2ccccn2)cc1S(=O)(=O)N1CCOCC1 | -0.0506% (inactive) | – |
| O=S(=O)(Nc1ncnc2sccc12)c1cccc(F)c1 | 22.3% (inactive) | – |
| CC1(C)CC(=O)c2ccc(O)cc2O1 | -1.61% (inactive) | – |
| c1ccc(C(=NNc2nc3ccccc3s2)c2ccccn2)cc1 | – | 1.58 µM (active) |
| Cc1cccc(N2CC(C(=O)Nc3ccccc3N3CCCC3)CC2=O)c1C (centres undefined) | -0.701% (inactive) | – |
| CCOC(=O)[C@@H]1[C@H]2COc3ccc(Br)cc3[C@H]2N2C(=O)N(c3ccc(C)cc3)C(=O)[C@@]12C | 4.27% (inactive) | – |
| CCN1CCN(c2c(Cl)cccc2NC(=O)c2ccc(Br)o2)CC1 | -19.6% (inactive) | – |
| Cc1ccc2c(c1)c1ncn(Cc3ccc(F)cc3)c(=O)c1n2C | -22.6% (inactive) | – |

| Compound | activity change, negative = inhibition | Potency |
| --- | --- | --- |
| COc1ccc(/C=N/NC(=O)c2cc(-c3cccc(C)c3)nc3ccccc23)cc1O | -28.4% (inactive) | – |
| O=C(O)C(=Cc1ccccc1[N+](=O)[O-])c1ccccc1 | 5.61% (inactive) | – |
| COc1ccc(Cl)cc1C(=O)OCC(=O)NCc1cccs1 | 9.75% (inactive) | – |
| S=c1[nH]nc(NCCc2ccccc2)s1 | 2.55% (inactive) | – |
| CC(=O)OC1C2(CC3N4C(=O)C5(CO)SSC4(CC31O)C(=O)N5C)OC(C)C(C)(C)C2=O (centres undefined) | – | 0.562 µM (active) |
| O=C(NCCN1CCOCC1)c1ccc2c(c1)N(Cc1ccc(Cl)cc1)CCS2 | 8.59% (inactive) | – |
| COc1ccc(C(=O)Nc2nc(-c3ccc(S(=O)(=O)N4CCOCC4)cc3)cs2)cc1 | – | 35.5 µM (active) |
| CCCOc1ccc(Cc2c(Cl)nc(SC)nc2NC)cc1 | – | 2.82 µM (active) |
| CN1CCN(c2nc(Nc3ccc(O)cc3)nc3ccccc23)CC1 | -19.8% (inactive) | – |
| COc1ccc(-n2nc3c(N4CCC(C(=O)NCc5ccccc5)CC4)nnc(C)c3c2C)cc1 | -12.4% (inactive) | – |
| O=C(COC(=O)c1cccs1)Nc1ccccc1Cl | 7.58% (inactive) | – |
| CCOC(=O)[C@H]1[C@H]2COc3ccc(C)cc3[C@@H]2N2C(=O)CN(Cc3ccc(F)cc3)C(=O)[C@@]12C | -18.6% (inactive) | – |
| CC(=O)NCc1ccc(-c2csc(NC(=O)CCCc3nc4ccccc4c(=O)[nH]3)n2)cc1 | -4.47% (inactive) | – |
| C=CCOc1cccc(C2C(C(=O)c3ccc(C)o3)=C(O)C(=O)N2c2nnc(C)s2)c1 (centres undefined) | 3.6% (inactive) | – |
| Cn1c(N)c(C(=O)COC(=O)/C=C/c2cccc(C(F)(F)F)c2)c(=O)n(C)c1=O | 5.92% (inactive) | – |
| O=C1c2ccccc2C(=O)C1C(=O)C1CC1 | 0.357% (inactive) | – |
| O=C1NC(=O)C(CCc2ccccc2)(c2ccccc2)N1 (centres undefined) | -0.263% (inactive) | – |
| CC(CN1CCOCC1)OC(=O)c1ccc(Cl)cc1Cl (centres undefined) | 17.4% (inactive) | – |
| O=C(CSc1nc2ccccc2c(=O)n1CCCO)N1CCc2ccccc21 | -6.38% (inactive) | – |
| COc1ccccc1-n1nnnc1SCC(=O)NC(=O)Cc1ccccc1 | 3.1% (inactive) | – |
| N#CCCN(C(=O)COC(=O)c1ccc(S(=O)(=O)N2CCCCCC2)cc1)c1ccccc1 | -2.62% (inactive) | – |
| O=C(COC(=O)c1ccc(F)cc1)NCC1COc2ccccc2O1 (centres undefined) | 7.78% (inactive) | – |
| Cc1ccc(S(=O)(=O)N2CCC(C(=O)N3CCCCCCC3)CC2)cc1 | 19.1% (inactive) | – |
| CC(C)C(NC(=O)c1c(F)cccc1F)C(=O)NNC(=O)c1ccccc1 (centres undefined) | 7.93% (inactive) | – |
| CCOC(=O)C1CCN(CC(=O)Nc2ccc(OC)c(S(=O)(=O)N3CCCCC3)c2)CC1 | 6.66% (inactive) | – |

| Compound | activity change, negative = inhibition | Potency |
| --- | --- | --- |
| COc1ccccc1OCc1ccc(C(=O)NC(C)c2ccccc2)o1 (centres undefined) | – | 7.08 µM (active) |
| CCCCCCCCn1c2c(c(=N)c3c1CCC3)CCCC2 | – | 3.98 µM (active) |
| CNC(=O)c1cc2c(ccc3ccccc32)oc1=N | 3.09% (inactive) | – |
| CCOC(=O)N(Cc1ccccc1)C1CC1 | 28.4% (inactive) | – |
| CCc1ccc(CNC(=O)C2CCN(c3nnc(C)c4c(C)n(-c5ccc(C)cc5)nc34)CC2)cc1 | – | 8.91 µM (active) |
| O=C(COC(=O)Cc1ccc([N+](=O)[O-])cc1)NC1CCCCCC1 | 23.3% (inactive) | – |
| COc1ccc(CC(=O)Nc2ccc3c(c2)CCC3)cc1S(=O)(=O)N1CCOCC1 | -3.24% (inactive) | – |
| Brc1ccc2nc(N3CCCC3)sc2c1 | – | 11.2 µM (active) |
| COC(=O)c1sccc1NC(=O)c1cc(OC)c(OC)c(OC)c1 | -10.6% (inactive) | – |
| N#Cc1c(-c2ccccc2)nc(SCc2cccc(C(F)(F)F)c2)[nH]c1=O | -2.24% (inactive) | – |
| CC(C)(C)OC(=O)C[C@@H]1C/C=C\C[C@@H](CC(=O)NCCO)C(=O)N[C@H](Cc2c[nH]c3ccccc23)COC1=O | 12.1% (inactive) | – |
| CCOC(=O)N1CCN(C(=O)COC(=O)c2cccc(S(C)(=O)=O)c2)CC1 | -10.6% (inactive) | – |
| CCCN(CC(=O)Nc1ccccc1C)C(=O)c1ccc(OCC(=O)N2CCOCC2)c(OCC)c1 | -8.77% (inactive) | – |
| C=CCN1C=C(C(=O)c2ccccc2)C(=O)CC1 | 39% (inactive) | – |
| COC(=O)CNc1nc(Cl)nc(N2CCC(C)CC2)n1 | 7.19% (inactive) | – |
| S=C(Nc1cccc(Cl)c1)Nc1ccc2cn[nH]c2c1 | 12.4% (inactive) | – |
| O=C(CSc1nc2[nH]ncc2c(=O)n1-c1ccccc1)N1CCCc2ccccc21 | -4.01% (inactive) | – |
| CN(C)CCN(C(=O)CN1C(=O)c2ccccc2C1=O)c1nc2cc3c(cc2s1)OCCO3 | 12.9% (inactive) | – |
| O=C(COC(=O)c1n[nH]c2ccccc12)Nc1ccccc1Br | -0.82% (inactive) | – |
| O=C(COC(=O)COc1cccc(F)c1)NCC1CCCCC1 | 28.3% (inactive) | – |
| COc1ccc(Cl)cc1NC(=O)CN1CCN(C(=O)N2CCOCC2)CC1 | -13.9% (inactive) | – |
| CCCCCCSc1ccc([C@@H]2[C@H]3C(=O)N(CC)C(=O)[C@H]3[C@]3(C(=O)OC)CCCCN23)cc1 | -3.35% (inactive) | – |
| COc1ccc(NC(=O)CCNC(=O)Cn2cnc3sc4c(c3c2=O)CCCC4)cc1OC | 13.8% (inactive) | – |
| CC(O)C(NS(=O)(=O)c1ccc(Cl)cc1)C(=O)OCc1cc([N+](=O)[O-])cc2c1OCOC2 (centres undefined) | – | 10 µM (active) |
